Assay outcomes from PubChem BioAssay.
An excerpt weighted towards active compounds, which were near 4.6% of everything screened.
CF NFkB block: cystic fibrosis NF-kB activation inhibition; 360,000 tested, 0.86% active; inhibition, % at 5 µM; KKLEB NF-kB-GFP reporter, PAF-induced, GFP fluorescence overnight;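 active = at least 50% inhibition at 5 µM, scaled per plate between neutral and stimulator controls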;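 also: PAF is a Pseudomonas aeruginosa culture filtrate used as stimulus; plate controls were PAF-stimulated DMSO wells for no effect and unstimulated DMSO wells for full effect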
ABHD5 PLIN5 PPI: blocks binding of human ABHD5 to perilipin-5 | 360,000 tested, 0.78% active | Split G. princeps luciferase complementation, luminescence, 4 h | inhibition, % at 4 µM | AID 602281;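 active = inhibition above the mean inhibition across every tested compound plus 3 SD, cut at about 22% in these data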;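 also: 0% = DMSO only wells and the 100% control is not disclosed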
HIF-2a inh: inhibitors of HIF-2a. 786-0 RCC cells HIF-2a reporter, luciferase luminescence, overnight. inhibition, % at 18.8 µM. 360,000 tested, 0.72% active. AID 624352;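 active = inhibition of the luminescence signal of 40% or more relative to plate controls, in a single-dose primary screen at 18.75 µM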
KKLEB cytotox: counter-screen for CF NF-kB inhibitors: cytotoxicity; KKLEB CF airway cells viability, ATPlite luminescence, overnight; active compounds read low; cells stimulated with P. aeruginosa culture filtrate; activity change (cytotoxicity), % at 5 µM; 360,000 tested, 0.36% active;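 active = corrected activity change at or below -50% at 5 µM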
Mdm2-MdmX inh: inhibitors of human Mdm2/MdmX interaction; O15151+Q00987; SaOS-2 split-luciferase Mdm2/MdmX complementation, luminescence; inhibition, % at 8 µM; 330,000 tested, 3% active; AID 485346;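 active = inhibition of at least 50% at 8 µM in the primary screen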
Peg3 prom inh-1: Peg3 promoter activity inhibition; HeLa PEG-Prom luciferase reporter, luminescence, overnight; inhibition, % at 20 µM; 360,000 tested, 1.7% active; AID 588405;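 active = inhibition of at least 50% at 20 µM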
Mdm2 MdmX conf-1: confirmation of human Mdm2/MdmX interaction inhibitors; shares compounds with Mdm2-MdmX inh; Mdm2-MdmX binding, luminescent assay; inhibition, % at 8 µM; 10,000 tested, 55% active; AID 489028
FLuc counter: full-length luciferase inhibition in Mdm2/MdmX counter-screen; shares compounds with Mdm2-MdmX inh; SaOS-2 full-length luciferase counterscreen, luminescence; inhibition, % at 8 µM; 6,200 tested, 77% active; AID 504607;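 active = mean inhibition at 8 µM reaching about 37%, which flags the compound as non-specific, limit read from the data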;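 also: p53-null SaOS-2 cells with luciferase driven by a doxycycline-inducible promoter; compound on cells about two nights before reading with doxycycline added after day one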
Peg3 prom inh-2: Peg3 promoter inhibition confirmation. shares compounds with Peg3 prom inh-1. HeLa PEG-Prom luciferase reporter, luminescence, overnight. inhibition, % at 20 µM. 1,300 tested, 84% active. AID 602417;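 active = at 20 µM dose, 40% or more inhibition averaged across four replicates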
CF NFkB conf: confirmation of cystic fibrosis induced NF-kB inhibitors; inhibition, % at 5 µM; shares compounds with CF NFkB block; KKLEB CF airway cells, PAF-induced NF-kB-GFP fluorescence, overnight; 1,300 tested, 64% active;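 also: stimulus PAF is a Pseudomonas aeruginosa filtrate and not platelet activating factor; plate controls were DMSO wells with stimulus for no effect and unstimulated DMSO wells for full effect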
ABHD5 PLIN5 conf: ABHD5-PLIN5 interaction inhibition, confirmed; shares compounds with ABHD5 PLIN5 PPI; biochemical ABHD5-PLIN5 interaction, luminescence; inhibition, % at 4 µM; 2,200 tested, 67% active; AID 651612; in the data active = inhibition above about 23%;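 also: 0% = DMSO vehicle wells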
HNF4 split-luc: counter-screen for ABHD5-PLIN5 inhibitors: HNF4 split-luciferase | HNF4 dimerization, luminescence, biochemical | shares compounds with ABHD5 PLIN5 PPI | AID 651674 | inhibition, % at 4 µM | 2,200 tested, 77% active;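 active = mean inhibition across replicate wells exceeding the computed hit threshold, cut at about 13% in these data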;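 also: light from luciferase halves that rejoin when HNF4 fusion proteins dimerize; 0% = DMSO only wells and the 100% control is not given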
Mdm2 MdmX conf-2: Mdm2/MdmX (human) interaction inhibition, confirmed | shares compounds with HIF-2a inh | SaOS-2 split-luciferase Mdm2/MdmX complementation, luminescence | inhibition, % at 8 µM | 740 tested, 99% active | AID 504601;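 active = mean inhibition of the luminescence signal across two replicates at or above 26 percent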
HIF-2a inh conf: HIF-2a inhibition, single concentration confirmation; 1,800 tested, 56% active; shares compounds with HIF-2a inh; 786-0 RCC cells, HIF-2a luciferase reporter luminescence, overnight; inhibition, % at 18.8 µM; AID 651580;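 active = mean inhibition across four replicates of at least 40 percent at the single tested concentration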
HIF-1a counter: inhibits HIF-1a reporter, a counter-screen for HIF-2a inhibitors. 1,800 tested, 72% active. MiaPaCa-2 HIF-1a luciferase reporter, desferoxamine, overnight. inhibition, % at 18.8 µM. shares compounds with HIF-2a inh. AID 651589;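 active = mean inhibition of the reporter signal across four replicates at the single tested dose of 50% or more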
* hit, by the source's call; nt = not tested or not shown; ! = not active in a repeat. Rule as the data show it, unless noted: active = inhibition above about 40%; inactive = the rest.

SMILES	CF NFkB block	ABHD5 PLIN5 PPI	HIF-2a inh	KKLEB cytotox	Mdm2-MdmX inh	Peg3 prom inh-1	Mdm2 MdmX conf-1	FLuc counter	Mdm2 MdmX conf-2	HIF-2a inh conf	HIF-1a counter	others
Cc1cc(N2CCN(c3ccc([N+](=O)[O-])c4cccnc34)CC2)c2ccccc2n1	-41	6	32	-12	94*	106*	80*	55*	102*	nt	nt
COc1cccc(-c2c(-c3cc(OC)cc(OC)c3)n(C)c3ccc(-c4cnc(OC)nc4)cc23)c1	44	-1	0	-13	20	23	nt	nt	nt	nt	nt
Cn1nnnc1Sc1ncnc2scc(-c3cccs3)c12	nt	nt	nt	nt	98*	nt	90*	56*	103*	nt	nt
CC1CN(S(=O)(=O)c2cc(C(=O)NC(C)c3cccnc3)ccc2Cl)CC(C)O1 (stereo not drawn)	4	3	8	-10	-11	14	nt	nt	nt	nt	nt
CC(=O)NC(c1ccccc1)c1cc([N+](=O)[O-])c2cccnc2c1O (stereo not drawn)	17	4	21	-1	63*	61*	67*	50*	nt	nt	nt	Peg3 prom inh-2=63*
CC(=O)Nc1sc2c(c1-c1nc3ccccc3s1)CN(C(C)C)CC2	-83	-1	9	-44	99*	98*	93*	57*	103*	nt	nt
O=C(Cc1cccs1)Nc1ccc(F)cc1	3	-2	-26	9	-27	-18	nt	nt	nt	nt	nt
O=C(Nc1ccc2oc(-c3cccnc3)nc2c1)c1ccc(Br)o1	-7	-2	-13	14	11	0	nt	nt	nt	nt	nt
Cc1ccc(NC(=S)N(CCCN2CCCC2)Cc2cccn2Cc2ccc(Cl)cc2)cc1C	51*	14	-27	-43	58*	102*	37	nt	nt	nt	nt	CF NFkB conf=28
O=C(NN=Cc1c(F)c(F)c(F)c(F)c1F)c1ccc(NS(=O)(=O)c2cccs2)cc1	35	-12	12	-21	53*	57*	-16	nt	nt	nt	nt	Peg3 prom inh-2=37
COc1ccc(/C=N/NC(=O)c2c(C)nc3ccc(Br)cn23)cc1OC	17	0	19	-18	7	22	nt	nt	nt	nt	nt
CCCc1nc2c(C)cc(Br)cn2c1Cc1cccc(F)c1	-4	-5	-95	-18	nt	-87	nt	nt	nt	nt	nt
CCN1CCN(Cc2ccc(NC(=O)c3ccc(C)c(NC(=O)c4c[nH]c5cc(C(F)(F)F)ccc5c4=O)c3)cc2C(F)(F)F)CC1	94*	12	67*!	-83*	100*	103*	100*	52*	102*	11	101*
O=C(NCc1cccs1)c1ccc2sc(COCCO)nc2c1	-5	-4	-39	2	nt	-16	nt	nt	nt	nt	nt
O=C(CN1C(=O)c2ccccc2S1(=O)=O)Nc1ncccn1	1	-3	3	10	9	-3	nt	nt	nt	nt	nt
